Assay results from PubChem BioAssay (EPA / NIEHS).
Several values for one entry are separate records, joined by “and”; a condition that tells them apart may be missing. Equal values may be shown once. Records with an inconclusive call do not appear. Some compounds were tested as several samples or in several runs, with calls that do not always agree. Activity calls are given as the source filed them. The calls were made as follows, unless noted: active = hit-call score of the fitted dose curve at least 0.9, where 1 is the maximum; inactive = score below 0.9.

What was measured:
THRB (gene 7068) = THRB (gene 7068) (UniProt P10828); assay: TOX21_TRB_BLA_Agonist_Followup_ratio: Tox21 Thyroid Hormone Receptor beta Agonism Beta-lactamase (BLA) Follow-Up Assay, Ratio (AID 2283954; active = hit-call score of the fitted dose curve at least 0.9, where 1 is the maximum)
How it was run: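 Human TRβ LBD–GAL4 DBD fusion in GeneBLAzer UAS-bla HEK293T cells; 11 concentrations in triplicate, 18 h at 37°C/5% CO2, T3 as agonist control. CCF4-AM substrate 2 h at room temperature; 460:530 nm ratio fitted for gain of signal versus DMSO.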

[1] = TOX21_TR_RXR_BLA_Agonist_Followup_viability: Viability Assessment in the Tox21 Thyroid Hormone Receptor beta Retinoid X Receptor alpha (RXRa) Agonism Beta-lactamase (BLA) Follow-Up Assay (AID 2283970; active = hit-call score of the fitted dose curve at least 0.9, where 1 is the maximum)
How it was run: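 In qHTS format, RXRa-bla HEK293T cells (2,500/well) received compound for 16h. ATP content was then measured with CellTiter-Glo, and responses were fitted bidirectionally relative to DMSO controls.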

[2] = CCTE_Shafer_MEA_dev_firing_rate_mean: CCTE's Neural Network Formation Assay for Mean Firing Rate, Shafer Lab (AID 2284031);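 also: AUC of well mean spike rate recorded on DIV 5 7 9 and 12; curve fitted for loss of firing so AC50 reflects decreased mean firing rate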
How it was run: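 Developing rat cortical networks on MEA plates undergo 12-day compound exposure. Firing frequency, averaged across active electrodes, is integrated as area under the curve over four recording days, referenced to DMSO.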

[3] = CCTE_Shafer_MEA_dev_per_burst_spike_percent: CCTE's Neural Network Formation Assay for Percent of Spikes in a Burst, Shafer Lab (AID 2284032);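 also: fitted as a decrease in burst spike percentage below DMSO baseline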
How it was run: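 Rat primary cortical neurons on 16-electrode MEA wells, dosed from plating day 0 for 12 days with renewal on DIV 5 and 9; spikes-in-bursts percentage averaged over bursting electrodes, collapsed as AUC across days 5, 7, 9, 12; loss direction versus DMSO.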

[4] = CCTE_Shafer_MEA_dev_active_electrodes_number: CCTE's Neural Network Formation Assay for Number of Active Electrodes, Shafer Lab (AID 2284040; active = hit-call score of the fitted dose curve at least 0.9, where 1 is the maximum;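 also: potency for loss of active electrodes versus DMSO so lower counts are hits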)
How it was run: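 Rat cortical primary cultures, 1.5 x 10^5 cells/well, PEI-coated MEA, laminin drop. Continuous exposure DIV 0–12; full media/compound change DIV 5, 9. Readout: electrodes with mean firing ≥5 spikes/min; AUC across days; loss vs DMSO.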

[5] = CCTE_Shafer_MEA_dev_burst_rate: CCTE's Neural Network Formation Assay for Burst Rate, Shafer Lab (AID 2284042);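 also: potency for loss of burst rate below DMSO control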
How it was run: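 Developmental network assay measuring how 12-day exposure of rat cortical neuron cultures alters bursting on extracellular MEA recordings. Values are AUC of well-mean burst rate across four recording days, relative to DMSO vehicle.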

[6] = CCTE_Shafer_MEA_dev_bursting_electrodes_number: CCTE's Neural Network Formation Assay for Number of Bursting Electrodes, Shafer Lab (AID 2284043; active = hit-call score of the fitted dose curve at least 0.9, where 1 is the maximum;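 also: potency is for loss of bursting electrodes relative to DMSO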)
How it was run: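 Read-out is the per-well number of electrodes bursting at least once every 2 minutes, recorded on days 5, 7, 9 and 12 and collapsed by trapezoidal area under the curve. Cultures were primary rat cortical neurons on MEA plates, treated continuously from plating.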

[7] = CCTE_Shafer_MEA_dev_per_burst_interspike_interval: CCTE's Neural Network Formation Assay for Burst Interspike Interval, Shafer Lab (AID 2284044);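 also: mean spike spacing inside bursts as AUC over recordings on days 5 7 9 12; potency for a decrease of within-burst interspike interval below DMSO level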
How it was run: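 Mean interspike interval within single-electrode bursts, averaged over bursting electrodes, from rat cortical cultures on MEA plates recorded on days 5, 7, 9 and 12. Continuous compound exposure from plating; trapezoidal AUC fitted downward relative to DMSO.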

[8] = CCTE_Shafer_MEA_dev_burst_duration_mean: CCTE's Neural Network Formation Assay for Mean Burst Duration, Shafer Lab (AID 2284045);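 also: curve fitted for loss meaning shorter burst duration than DMSO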
How it was run: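 Read-out: average first-to-last-spike interval within single-electrode bursts, averaged over bursting electrodes per well, then summarised as area under the curve across days 5, 7, 9 and 12. Developing rat cortical networks were exposed from day 0.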

[9] = CCTE_Shafer_MEA_dev_interburst_interval_mean: CCTE's Neural Network Formation Assay for Mean Interburst Interval, Shafer Lab (AID 2284046);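 also: well-mean interburst interval of bursting electrodes as AUC over four recording days; curve fitted for decrease in interburst interval relative to DMSO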
How it was run: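 Network formation assay in primary rat cortical cultures, exposed from DIV 0 to 12. Mean interburst interval per well, integrated as AUC over four recordings.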

[10] = CCTE_Shafer_MEA_dev_inter_network_spike_interval_mean: CCTE's Neural Network Formation Assay for Mean Inter-network Spike Interval, Shafer Lab (AID 2284047);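 as to AC50: potency for a decrease in mean inter-network spike interval below DMSO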
How it was run: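 Compound was given at plating to primary rat cortical neurons and renewed with full medium changes on DIV 5 and 9. Extracellular activity was recorded on days 5, 7, 9, 12; AUC values were fitted for loss relative to DMSO control.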

[11] = CCTE_Shafer_MEA_dev_network_spike_number: CCTE's Neural Network Formation Assay for Number of Network Spikes, Shafer Lab (AID 2284048);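 also: synchronized bursts across electrodes counted on days 5 7 9 12 and integrated as AUC; fit as a loss of signal meaning fewer network spikes than DMSO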
How it was run: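 Developing networks of primary rat cortical neurons are treated over 12 days starting at plating, with media and compound fully replaced on DIV 5 and 9. Network spike counts from four recording days are integrated as trapezoidal AUC.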

[12] = CCTE_Shafer_MEA_dev_spike_duration_mean: CCTE's Neural Network Formation Assay for Mean Spike Duration, Shafer Lab (AID 2284051);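 also: mean network spike duration pooled as area under curve over DIV 5 to 12 recordings; potency for a decrease in mean network spike duration versus DMSO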
How it was run: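 With DMSO as baseline, loss of mean network spike duration was scored from extracellular recordings of rat cortical neurons on MEA plates. Exposure spanned plating to DIV 12; the four recording days were collapsed into one AUC value.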

[13] = CCTE_Shafer_MEA_dev_network_spike_duration_std: CCTE's Neural Network Formation Assay for Standard Deviation of Network Spike Duration, Shafer Lab (AID 2284052);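 also: area under curve of spike duration SD across recording days 5 to 12; hits are decreases in network spike duration SD versus DMSO vehicle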
How it was run: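 Developing networks of rat cortical neurons were exposed over twelve days in vitro on 48-well MEA plates. Trapezoidal AUC of recordings (DIV 5–12) was analysed for signal loss relative to DMSO vehicle.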

[14] = CCTE_Shafer_MEA_dev_per_network_spike_spike_number_mean: CCTE's Neural Network Formation Assay for Mean Number of Spikes in a Network Spike, Shafer Lab (AID 2284053);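 also: fitted as decrease in spikes per network spike relative to DMSO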
How it was run: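 First, rat cortical cells (1.5 x 10^5/well) were seeded onto MEA wells; second, dosing began at plating and was refreshed on DIV 5 and 9; finally, network-spike spike counts across DIV 5–12 were summarized as AUC.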

[15] = CCTE_Shafer_MEA_dev_per_network_spike_spike_percent: CCTE's Neural Network Formation Assay for Percent of Spikes in a Network Spike, Shafer Lab (AID 2284054)
How it was run: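 Rat primary cortical cultures, 1.5 x 10^5 cells/well on MEA. Continuous compound exposure d0–12, medium/compound renewed DIV 5, 9. Network-spike spike % (0.05 s peak window), AUC over 4 recordings, DMSO baseline.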

[16] = CCTE_Shafer_MEA_dev_LDH: CCTE's Lactate Dehydrogenase Assay for Cytotoxicity in the Neural Network Formation Assay, Shafer Lab (AID 2284068; active = hit-call score of the fitted dose curve at least 0.9, where 1 is the maximum;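 also: exposure for twelve days from plating with re-dosing on DIV 5 and 9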)
How it was run: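 Developing rat cortical networks on MEA plates are exposed to compound for 12 days from plating. LDH activity is measured spectrophotometrically, with DMSO as baseline.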

[17] = CCTE_Shafer_MEA_dev_AB: CCTE's Alamar Blue Assay for Cytotoxicity in the Neural Network Formation Assay, Shafer Lab (AID 2284083; active = hit-call score of the fitted dose curve at least 0.9, where 1 is the maximum;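 also: resazurin reduction fluorescence as viability of cultured neurons; twelve days of exposure from plating with re-dosing on DIV 5 and 9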)
How it was run: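 Cytotoxicity companion to the developmental MEA: primary rat cortical neurons, 12-day exposure starting day 0, compound refreshed DIV 5 and 9; resazurin fluorescence, fitted against DMSO vehicle.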

[18] = CCTE_Shafer_MEA_dev_mutual_information_norm: CCTE's Neural Network Formation Assay for Mutual Information Normalization, Shafer Lab (AID 2284091);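 also: mutual information between electrodes summarised as area under curve across four recording days; potency is for a decrease in mutual information relative to DMSO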
How it was run: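 Developing rat cortical networks on 16-electrode MEA wells are treated throughout formation (DIV 0–12). Shared electrode information is recorded four times, converted to area-under-curve, and fitted for decreases against DMSO vehicle.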

[19] = CCTE_Shafer_MEA_dev_correlation_coefficient_mean: CCTE's Neural Network Formation Assay for Mean Correlation Coefficient, Shafer Lab (AID 2284093);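 also: well mean pairwise spike train correlation integrated as AUC over recording days 5 to 12; potency fitted for loss of correlation relative to DMSO vehicle wells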
How it was run: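 Extracellular firing from rat cortical networks on 48-well MEAs, DMSO-referenced, negative fitting direction. Compound present from plating to DIV12; mean pairwise correlation per well integrated over DIV5–12 recordings by trapezoidal AUC.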

Measured: AC50

Chain of THRB (gene 7068) (P10828 whole entry, looked up, the tested form may be a part): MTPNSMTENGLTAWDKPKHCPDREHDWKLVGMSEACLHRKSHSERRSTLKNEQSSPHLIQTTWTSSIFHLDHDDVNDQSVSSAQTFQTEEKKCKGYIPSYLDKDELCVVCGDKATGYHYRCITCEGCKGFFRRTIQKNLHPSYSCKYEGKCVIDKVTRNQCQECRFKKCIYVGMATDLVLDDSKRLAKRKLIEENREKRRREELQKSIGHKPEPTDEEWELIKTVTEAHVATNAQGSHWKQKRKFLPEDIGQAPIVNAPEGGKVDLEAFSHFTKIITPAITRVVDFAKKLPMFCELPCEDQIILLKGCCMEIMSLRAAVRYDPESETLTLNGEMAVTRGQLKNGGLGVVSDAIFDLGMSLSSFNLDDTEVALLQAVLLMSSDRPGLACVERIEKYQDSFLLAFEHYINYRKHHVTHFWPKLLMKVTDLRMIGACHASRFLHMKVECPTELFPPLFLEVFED

CC(C)(C)CC(C)(C)c1ccc(O)c(Cc2ccc(Cl)cc2Cl)c1
inactive: THRB (gene 7068) | [1]

Cc1cc(-n2c(=O)[nH]c(=O)n(C)c2=O)ccc1Oc1ccc(S(=O)(=O)C(F)(F)F)cc1
inactive: THRB (gene 7068) | [1]

COc1cc(C)c(/C=C/C(C)=C/C=C/C(C)=C/C(=O)O)c(C)c1C
inactive: [1]

Cc1c(O)cccc1C(=O)N[C@@H](CSc1ccccc1)[C@H](O)CN1C[C@H]2CCCC[C@H]2C[C@H]1C(=O)NC(C)(C)C
active: [2] 438 nM | [3] 1.43 µM | [4] 953 nM | [5] 664 nM | [6] 819 nM | [7] 473 nM | [8] 311 nM | [9] 1.51 µM | [10] 1.09 µM | [11] 1.56 µM | [12] 559 nM | [13] 1.27 µM | [14] 1.19 µM | [15] 6.35 µM | [16] 7.06 µM | [17] 10.1 µM | [18] 772 nM | [19] 1.78 µM

CN(C)C(=O)C(CCN1CCC(O)(c2ccc(Cl)cc2)CC1)(c1ccccc1)c1ccccc1
active: [2] 63.2 nM and 101 nM and 190 nM | [3] 514 nM and 244 nM and 1.49 µM | [4] 385 nM and 196 nM and 1.21 µM | [5] 41.8 nM and 92.4 nM and 335 nM | [6] 117 nM and 63.8 nM and 1.19 µM | [7] 92.1 nM and 66.7 nM and 493 nM | [8] 185 nM and 33.1 nM and 526 nM | [9] 581 nM and 249 nM and 2.56 µM | [10] 3 nM and 2.62 µM | [11] 32.8 nM and 102 nM and 172 nM | [12] 511 nM and 18.7 nM and 1.15 µM | [13] 262 nM and 11.6 nM and 736 nM | [14] 766 nM and 44.5 nM and 2.52 µM | [15] 2.31 µM and 276 nM and 2.68 µM | [16] 4.19 µM and 2.7 µM and 2.94 µM | [17] 5.74 µM and 5.44 µM and 5.02 µM | [18] 112 nM and 60.7 nM and 621 nM | [19] 1.35 µM and 766 nM and 2.54 µM
inactive: [10]
